Assay results published in paper PMC5540273 (PLoS ONE, 2017).
Where two headings read alike, the source gives them in different places.

How the values were obtained:
Conditions in all cases: n = 1
KIT = system: KIT
LATS1 = system: LATS1
LATS2 = system: LATS2
LCK = system: LCK
LIMK1 = system: LIMK1
LIMK2 = system: LIMK2
LKB1 = system: T1, LKB1
T1 construct: gene STK11

LOK = system: T2, LOK
T2 construct: gene STK10

LRRK2 = system: LRRK2
LTK = system: LTK
[1] = concentration: 1 μM, replicates: in singlicate
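Also: KINOMEscan kinase panel screen.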

| SMILES | %Inh (KIT; [1]) [%] | %Inh (LATS1; [1]) [%] | %Inh (LATS2; [1]) [%] | %Inh (LCK; [1]) [%] | %Inh (LIMK1; [1]) [%] | %Inh (LIMK2; [1]) [%] | %Inh (LKB1; [1]) [%] | %Inh (LOK; [1]) [%] | %Inh (LRRK2; [1]) [%] | %Inh (LTK; [1]) [%] | %Inh (KIT; 1 µM) [%] | %Inh (LATS1; 1 µM) [%] | %Inh (LATS2; 1 µM) [%] | %Inh (LCK; 1 µM) [%] | %Inh (LIMK1; 1 µM) [%] | %Inh (LIMK2; 1 µM) [%] | %Inh (LKB1; 1 µM) [%] | %Inh (LOK; 1 µM) [%] | %Inh (LRRK2; 1 µM) [%] | %Inh (LTK; 1 µM) [%] |
| --- | --- | --- | --- | --- | --- | --- | --- | --- | --- | --- | --- | --- | --- | --- | --- | --- | --- | --- | --- | --- |
| Cc1cccc(-c2nc(Nc3ccncc3)c3ccccc3n2)n1 [GW855857] | 10 | 3 | 0 | 9 | 12 | 5 | 18 | 37 | 0 | 21 | – | – | – | – | – | – | – | – | – | – |
| Cl.c1ccc(-c2n[nH]cc2-c2ccnc(-c3ccc(CN4CCOCC4)cc3)c2)nc1 [GW776245] | 8 | 3 | 0 | 0 | 5 | 19 | 18 | 0 | 0 | 28 | – | – | – | – | – | – | – | – | – | – |
| COc1cc2ncnc(Nc3ccc4nc(-c5ccccc5)[nH]c4c3)c2cc1OC.Cl [GW282450] | 72 | 0 | 0 | 33 | 0 | 0 | 0 | 5 | 0 | 11 | – | – | – | – | – | – | – | – | – | – |
| COc1ccc(Nc2nccc(-c3cccc(NC(=O)c4cc5cc(F)ccc5[nH]4)c3)n2)cc1 [GSK1229782] | 57 | 5 | 6 | 46 | 0 | 12 | 12 | 0 | 42 | 19 | – | – | – | – | – | – | – | – | – | – |
| CN(C)CCN(C)C(=O)c1cc(-c2ccncc2)c(-c2ccc(Cl)c(O)c2)o1.Cl.Cl [SB-710397] | 0 | 3 | 0 | 34 | 0 | 0 | 0 | 72 | 0 | 11 | – | – | – | – | – | – | – | – | – | – |
| COC(=O)c1c(-c2ccccc2)c2cc(OC)ccc2c(=O)n1Cc1ccccc1 | 93.3 | 31 | 0 | 0 | 0 | 0 | 8 | 9 | 0 | 11 | – | – | – | – | – | – | – | – | – | – |
| Cn1ccc2ncnc(Oc3cccc(C(=O)Nc4ccccc4)c3)c21 | 35 | 0 | 6 | 7 | 100 | 0 | 25 | 0 | 0 | 2 | – | – | – | – | – | – | – | – | – | – |
| Cc1cc(NCC(c2ccccc2)c2ccccc2)nc(NCc2ccc(C(F)(F)F)cc2)n1 [GW497681] | 6 | 0 | 5 | 0 | 0 | 9 | 12 | 0 | 0 | 0 | – | – | – | – | – | – | – | – | – | – |
| COc1ccccc1CNC(=O)c1cc(C(=O)c2ccccc2C)c[nH]1 [GSK364507] | 41 | 0 | 0 | 12 | 8 | 5 | 0 | 0 | 0 | 0 | – | – | – | – | – | – | – | – | – | – |
| Fc1cccc(COc2nnc(-c3ccc4c(c3)CCO4)o2)c1 | 3 | 0 | 0 | 0 | 0 | 0 | 16 | 0 | 4 | 0 | – | – | – | – | – | – | – | – | – | – |
| Clc1cc(Cl)cc(Nc2ccnc(Nc3cc(Cl)cc(Cl)c3)n2)c1 [GSK175726] | 40 | 0 | 17 | 27 | 10 | 31 | 14 | 0 | 0 | 0 | – | – | – | – | – | – | – | – | – | – |
| Cl.O=C(Nc1cccc(-c2nn3ncccc3c2-c2ccnc(Nc3cccnc3)n2)c1)c1c(F)cccc1F [GSK312879] | 36 | 2 | 0 | 44 | 2 | 0 | 0 | 0 | 39 | 3 | – | – | – | – | – | – | – | – | – | – |
| Cc1ccc(NC(=O)Nc2cccc(C(F)(F)F)c2)cc1 [GSK955403] | – | – | – | – | – | – | – | – | – | – | 91.4 | 0 | 20 | 6 | 0 | 10 | 16 | 0 | 0 | 0 |
| CC(C)(C)c1ccc(C(=O)Nc2cn3cc(Cl)ccc3n2)cc1 | 74 | 10 | 0 | 26 | 0 | 0 | 4 | 8 | 0 | 0 | – | – | – | – | – | – | – | – | – | – |
| Cl.Oc1ccc(-c2nc(-c3ccccc3)[nH]c2-c2ccncc2)cc1 [SB-428218] | 26 | 0 | 48 | 20 | 0 | 0 | 8 | 0 | 0 | 0 | – | – | – | – | – | – | – | – | – | – |
| O=C(O)COc1ncnc2cc(-c3ccc4[nH]ncc4c3)sc12 | 21 | 0 | 48 | 0 | 0 | 0 | 0 | 2 | 0 | 97.3 | – | – | – | – | – | – | – | – | – | – |
| C[C@@H]1CCCCN1c1cc(-c2ccc3c(N)n[nH]c3c2)nc(N)n1 [GSK2258759] | 4 | 23 | 14 | 0 | 0 | 19 | 0 | 0 | 0 | 0 | – | – | – | – | – | – | – | – | – | – |
| Fc1cc(Cl)ccc1Nc1ccnc2cc(I)ccc12 [GW551191] | 49 | 0 | 0 | 24 | 0 | 0 | 0 | 0 | 37 | 13 | – | – | – | – | – | – | – | – | – | – |
| CN1C(=O)C(Nc2ccc(Cl)c(C(=O)O)c2)=C(c2ccc(Cl)cc2)C1=O [SB-404290] | 1 | 15 | 15 | 23 | 7 | 0 | 18 | 4 | 0 | 9 | – | – | – | – | – | – | – | – | – | – |
| Cn1ccc2ncnc(Oc3ccc(Nc4nc5ccccc5[nH]4)cc3)c21 | 77 | 0 | 0 | 0 | 0 | 0 | 3 | 93.7 | 0 | 0 | – | – | – | – | – | – | – | – | – | – |
